According to PubChem BioAssay (Tox21):
Records with an inconclusive call do not appear. Where a call stands in place of a potency, no number is given. Unmarked numbers belong to inactive results. The source made the active and inactive calls. Unless noted, calls follow the shape of the dose curve; as a rule, active = well fitted curve in the direction sought with a large enough effect in the repeat runs; inconclusive = weak or mixed curves; inactive = no such curve, though single readings can be large; an effect the other way counts as inactive or inconclusive.

Assays:
[1] = qHTS assay to identify small molecule agonists of the vitamin D receptor (VDR) signaling pathway - cell viability counter screen (AID 743224); also: series mostly up to about 63 µM; nearly all actives have a fitted effect of over 50% in size
Procedure, shortened: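 VDR-bla cells were preincubated 4 h at 37C/5% CO2, then exposed to compounds for 16 h. After the 2 h room-temperature bla FRET read, CellTiter-Glo was added to the same wells and luminescence read after 30 min.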

[2] = qHTS assay to identify small molecule antagonists of the vitamin D receptor (VDR) signaling pathway - cell viability counter screen (AID 743225); also: nearly all actives have a fitted effect of over 50% in size
Procedure, shortened: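 Read-out: CellTiter-Glo luminescence measured 30 min after reagent addition at room temperature. Cells were VDR-bla HEK 293T exposed 16 h at 37C, 5% CO2, to compound with 3 nM final calcitriol agonist.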

[3] = qHTS assay to identify small molecule agonists of the NFkB signaling pathway - cell viability counter screen (AID 1159515; calls by dose curve; also: series mostly up to about 61 µM; nearly all actives have a fitted effect of over 55% in size)
Procedure, shortened: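 NFkB-bla ME-180 cells, 2,000/well, were plated overnight at 37 C, 5% CO2, then exposed to compounds in DMSO for 5 hr. After the bla FRET read, CellTiter-Glo was added to the same wells; luminescence was read after 30 min at room temperature.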

[4] = qHTS assay to identify small molecule agonists of the endoplasmic reticulum stress response signaling pathway (AID 1159516; active = well fitted activation curve with a large enough effect in the signal ratio in the repeat runs, not every such curve was filed as active; the % refers to the signal ratio)
Procedure, shortened: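 CellSensor ESRE-bla HeLa cells, carrying a beta-lactamase reporter driven by the ER stress response element, were plated overnight and exposed to compounds for 5 hr at 37 C. Reporter activity was read as FRET substrate fluorescence after 2 hr at room temperature.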

[5] = qHTS assay to identify small molecule agonists of the endoplasmic reticulum stress response signaling pathway - cell viability counter screen (AID 1159517; calls by dose curve; also: series mostly up to about 61 µM; nearly all actives have a fitted effect of over 50% in size)
Procedure, shortened: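 CellTiter-Glo was added to wells already read for beta-lactamase FRET, and luminescence was recorded 30 min later. Cells: ESRE-bla HeLa, 1,500 per well, compound exposure 5 hr at 37 C.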

[6] = qHTS assay to identify small molecule antagonists of the retinoid-related orphan receptor gamma (ROR-gamma) signaling pathway - cell viability counter screen (AID 1159520); also: nearly all actives have a fitted effect of over 50% in size
Procedure, shortened: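 Tet-on ROR gamma CHO cells (1,000/well) were plated 4 hr, given compounds in DMSO for 2 hr at 37 C, then induced with 1 uM final doxycycline for 16 hr. Viability was read as ATP by CellTiter-Glo luminescence after 30 min.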

[7] = qHTS assay to identify small molecule agonists of the AP-1 signaling pathway - cell viability counter screen (AID 1159525; calls by dose curve; also: nearly all actives have a fitted effect of over 55% in size)
Procedure, shortened: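 ME-180 AP-1-bla, 2500 cells/well, Opti-MEM + 0.5% dialyzed FBS; overnight 37 °C; cpd 15-pt titration, 5 h 37 °C; CellTiter-Glo 30 min RT; luminescence read; normalised to TOAB and DMSO controls.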

[8] = qHTS assay to identify small molecule agonists of the AP-1 signaling pathway (AID 1159526; calls by dose curve; also: potency is read from the fitted curve at half-maximal effect)
[9] = biological target: Retinoic acid receptor RXR-alpha (Homo sapiens) (UniProt P19793); assay: qHTS assay to identify small molecule agonists of the RXR signaling pathway (AID 1159527; calls by dose curve; also: nearly all actives have a fitted effect of over 35% in size)
Procedure, shortened: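 Read-out: beta-lactamase FRET ratio (405 nm excitation, 460 and 530 nm emission) after 2 hr substrate loading at room temperature. Cells were RXR-alpha-UAS-bla HEK 293T treated with compounds for 16 hr in 2% charcoal-stripped FBS medium.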

[10] = qHTS assay to identify small molecule agonists of the RXR signaling pathway - cell viability counter screen (AID 1159529)
Procedure, shortened: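 HEK 293T RXRa-bla cells, 2% CS-FBS; 5 h settle; cpd 16 h 37 C, 5% CO2; CellTiter-Glo 30 min RT, luminescence. Tetraoctyl ammonium bromide as positive control.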

[11] = qHTS assay to identify small molecule antagonists of the retinoid acid receptor (RAR) signaling pathway - cell viability counter screen (AID 1159551); also: nearly all actives have a fitted effect of over 35% in size
Procedure, shortened: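 C3RL4 cells were seeded overnight at 37 C, then treated with compounds plus 1 uM (final) retinol for 6 h at 37 C. Viability was read as ATP by CellTiter-Glo luminescence after 30 min at room temperature.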

[12] = qHTS assay to identify small molecule antagonists of the retinoic acid receptor (RAR) signaling pathway (AID 1159552; also: nearly all actives have a fitted effect of over 50% in size)
Procedure, shortened: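 Cells of the C3RL4 line were seeded, incubated overnight, then dosed with compounds in DMSO followed immediately by retinol (1 uM final). Six hours later luciferase detection reagent went in; signal was measured after 30 min at RT.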

[13] = qHTS assay to identify small molecule agonists of the retinoic acid receptor (RAR) signaling pathway (AID 1159553)
Procedure, shortened: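 C3RL4 cells carrying a RARE luciferase reporter were plated overnight at 37 C, then exposed to compounds in DMSO for 6 hr at 37 C and 5% CO2. Luminescence was read 30 min after luciferase reagent addition at room temperature.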

[14] = qHTS assay to identify small molecule antagonists of the estrogen related receptor (ERR) signaling pathway - cell viability counter screen (AID 1224818);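 also: series mostly up to about 46 µM; viability measured after 17.5 h of compound exposure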
Procedure, shortened: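 ERR reporter cells plated 6 h at 37 C/5% CO2, then compounds in DMSO pin-transferred and incubated 17.5 h at 37 C. Viability read as CellTiter-Fluor fluorescence after 30 min at 37 C.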

[15] = qHTS assay to identify small molecule antagonists of the estrogen related receptor (ERR) signaling pathway (AID 1224819)
Procedure, shortened: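 ERR reporter cells were plated at 2,000 cells/well and left 6 h at 37 C/5% CO2 before pin-tool transfer of compounds in DMSO. After 18 h at 37 C, One-Glo was added and luminescence was read 30 min later at room temperature.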

[16] = qHTS assay to identify small molecule agonists of the estrogen related receptor (ERR) signaling pathway (AID 1224820)
Procedure, shortened: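 ERR reporter cell line (from NTP), 2,000 cells/well, incubated 6 h before compound addition, then 18 h at 37 C. Luminescence measured 30 min after One-Glo reagent at room temperature.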

[17] = test system: estrogen-related receptor alpha (ERRalpha) with PGC-1alpha coactivator, human; assay: qHTS assay to identify small molecule antagonists of the estrogen related receptor signaling pathway with the pleiotropic PPARgamma coactivator (PGC) (AID 1224821; calls by dose curve)
Procedure, shortened: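 PGC/ERR reporter cell line, plated 6 h before compound addition, then exposed 18 h at 37 °C. Luciferase activity read by luminescence 30 min after One-Glo addition; decrease indicates antagonism.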

[18] = qHTS assay to identify small molecule antagonists of the estrogen related receptor signaling pathway with the pleiotropic PPARgamma coactivator (PGC) cell viability counter screen (AID 1224822; also: series mostly up to about 46 µM)
Procedure, shortened: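 PGC/ERR cells were seeded at 2,000 cells/well, rested 6 h at 37 C/5% CO2, then given compounds in DMSO by pin tool and incubated 17.5 h at 37 C. Viability came from CellTiter-Fluor fluorescence after 30 min.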

[19] = qHTS assay to identify small molecule agonists of the estrogen related receptor signaling pathway with the pleiotropic PPARgamma coactivator (PGC) (AID 1224823)
Procedure, shortened: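 PGC/ERR reporter cells seeded 6 h, then exposed to compounds (23 nL in DMSO) for 18 h at 37 C. One-Glo luciferase luminescence read after 30 min at room temperature.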

Chain of Retinoic acid receptor RXR-alpha (Homo sapiens) (P19793 whole entry, looked up): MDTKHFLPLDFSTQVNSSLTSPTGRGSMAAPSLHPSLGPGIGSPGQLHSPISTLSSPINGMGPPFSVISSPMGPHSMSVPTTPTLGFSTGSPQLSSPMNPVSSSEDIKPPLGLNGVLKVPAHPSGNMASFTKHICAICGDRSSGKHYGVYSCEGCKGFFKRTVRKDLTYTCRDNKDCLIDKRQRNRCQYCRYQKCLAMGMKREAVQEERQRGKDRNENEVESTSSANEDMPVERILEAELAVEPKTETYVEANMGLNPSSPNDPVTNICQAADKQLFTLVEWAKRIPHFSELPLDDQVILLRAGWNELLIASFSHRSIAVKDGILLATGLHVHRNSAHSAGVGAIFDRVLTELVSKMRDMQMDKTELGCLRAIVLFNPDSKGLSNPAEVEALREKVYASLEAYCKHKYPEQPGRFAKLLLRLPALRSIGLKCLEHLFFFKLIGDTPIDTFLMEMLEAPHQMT

| SMILES | Potency [1] | Potency [2] | Potency [3] | Potency [4] | Potency [5] | Potency [6] | Potency [7] | Potency [8] | Potency [9] | Potency [10] | Potency [11] | Potency [12] | Potency [13] | outcome [14] | Potency [15] | outcome [16] | Potency [17] | outcome [18] | outcome [19] |
| --- | --- | --- | --- | --- | --- | --- | --- | --- | --- | --- | --- | --- | --- | --- | --- | --- | --- | --- | --- |
| O=C(O)C(S)C(S)C(=O)O (stereo not given) | inactive | inactive | inactive | inactive | inactive | inactive | inactive | inactive | inactive | inactive | inactive | inactive | inactive |  |  |  |  |  |  |
| O=CC1CC=CCC1 (stereo not given) | inactive | inactive | inactive | inactive | inactive | inactive | inactive | inactive | inactive | inactive | inactive | inactive | inactive |  |  |  |  |  |  |
| C=C(C)C(=O)OCCO | inactive | inactive | inactive | inactive | inactive | inactive | inactive | inactive |  | inactive | inactive | inactive | inactive |  |  |  |  |  |  |
| CCC(=O)O[C@]1(C(=O)CCl)[C@@H](C)C[C@H]2[C@@H]3CCC4=CC(=O)C=C[C@]4(C)[C@@]3(F)[C@@H](O)C[C@@]21C | inactive | inactive | inactive | inactive | inactive | inactive | inactive | inactive |  | inactive | inactive | inactive | inactive |  |  |  |  |  |  |
| O=C(O)c1nc(Cl)c(Cl)c(Cl)c1Cl | inactive |  | inactive | inactive | inactive | inactive | inactive | inactive |  | inactive | inactive | inactive | inactive |  |  |  |  |  |  |
| CCCn1cnc2c1c(=O)n(CCCCC(C)=O)c(=O)n2C | inactive | inactive | inactive | inactive | inactive | inactive | inactive | inactive | inactive | inactive | inactive |  |  | inactive | inactive | inactive | inactive | inactive | inactive |
| CCCCNc1ccc(C(=O)OCCOCCOCCOCCOCCOCCOCCOCCOCCOC)cc1 | inactive | inactive | inactive | inactive | inactive | inactive | inactive | inactive | inactive |  | inactive |  |  |  |  |  |  |  |  |
| N=c1ccn2c(n1)O[C@H]1[C@H](O)[C@@H](CO)O[C@H]12 | inactive |  | inactive | inactive | inactive | inactive | inactive | inactive | inactive | inactive | inactive |  |  |  |  |  |  |  |  |
| CCCCC(=O)OCC(=O)[C@H]1[C@H](C)C[C@H]2[C@@H]3C[C@H](F)C4=CC(=O)C=C[C@]4(C)[C@@]3(F)[C@@H](O)C[C@@]21C | inactive | inactive | inactive | inactive | inactive | inactive | inactive | inactive | inactive |  | inactive |  |  |  |  |  |  |  |  |
| Cc1c(N)cccc1[N+](=O)[O-] | inactive | inactive | inactive | inactive | inactive | inactive | inactive | inactive |  | inactive | inactive |  | inactive |  |  |  |  |  |  |
| NS(=O)(=O)c1ccc(N2CCCCS2(=O)=O)cc1 | inactive | inactive | inactive | inactive | inactive | inactive | inactive | inactive | inactive | inactive |  | inactive | inactive |  |  |  |  |  |  |
| COCC(C)OC(C)=O (stereo not given) | inactive | inactive | inactive | inactive | inactive | inactive | inactive | inactive | inactive | inactive | inactive | inactive | inactive |  |  |  |  |  |  |
| Nc1cccc([N+](=O)[O-])c1 | inactive | inactive | inactive | inactive | inactive | inactive | inactive | inactive | inactive | inactive | inactive |  | inactive |  |  |  |  |  |  |
| CC(=O)[O][Al][O]C(C)=O | inactive | inactive | inactive | inactive | inactive | inactive | inactive | inactive |  | inactive | inactive |  | inactive |  |  |  |  |  |  |
| CC1=CC[C@H](C(C)C)C=C1 | inactive |  | inactive | inactive | inactive | inactive | inactive | inactive | inactive |  |  |  |  |  |  |  |  |  |  |
| COC(C)(C)CCO | inactive | inactive | inactive | inactive | inactive | inactive | inactive | inactive | inactive | inactive |  | inactive | inactive |  |  |  |  |  |  |
| OC(C#CCN1CCCC1)(c1ccccc1)c1ccccc1 | inactive | inactive | inactive | inactive | inactive | inactive | inactive | 16.9 µM (active) |  | inactive | inactive | inactive | inactive |  |  |  |  |  |  |
| CC(C)(CO)[N+](=O)[O-] | inactive | inactive | inactive | inactive | inactive | inactive | inactive | inactive | inactive | inactive |  |  |  |  |  |  |  |  |  |
| CC(CC=O)c1ccccc1 (stereo not given) | inactive | inactive | inactive | inactive | inactive | inactive | inactive | inactive |  | inactive | inactive | inactive |  |  |  |  |  |  |  |
